Data taken from PubChem BioAssay.
Active and inactive are the calls of the source.

Experiments:
[1] = system: PRMT1 (protein arginine N-methyltransferase 1); test: PRMT1 binders on small-molecule microarrays, primary screen, biochemical, small-molecule microarray, 635 nm fluorescence (AID 1088); conditions: small-molecule microarray binding, higher = more signal;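 further: binding of Prmt1 protein to compounds spotted on small-molecule microarray slides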
[2] = yeast growth modulation, basal conditions, primary screen, YJM789 clinical isolate, OD600, 24 h (AID 1089);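 further: growth of clinical yeast isolate S. cerevisiae YJM 789 seeded 1000 cells per well; test concentration not given here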; conditions: S. cerevisiae YJM789 growth, higher = more signal, called active from +8 up or from −8 down
[3] = fission yeast growth modulation, primary screen, strain 972, OD600, 24 h, no modulator (AID 1090);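 further: basal condition with compound alone and no growth modifier present; test concentration not given here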; conditions: S. pombe 972 growth, higher = more signal, called active from +8 up or from −8 down
[4] = S. cerevisiae growth modulation with rapamycin, primary screen, strain BY4716, OD600, 96 h (AID 1091); conditions: higher = more signal, called active from +8 up or from −8 down; further: test concentration not given here
[5] = biological target: Torsin-1A-interacting protein 2 (Homo sapiens) (UniProt Q8NFQ8); test: LULL1 binders on small-molecule microarray, primary screen, cell lysate, human LULL1 lysate, 635/667 nm fluorescence (AID 1092); conditions: hLULL1 lysate binding, 635 nm fluorescence, higher = more signal;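 further: probe is lysate of COS7 cells overexpressing human LULL1; score merges per-feature 667 nm fluorescence with signal-to-noise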
Chain of Torsin-1A-interacting protein 2 (Homo sapiens) (Q8NFQ8 whole entry, looked up): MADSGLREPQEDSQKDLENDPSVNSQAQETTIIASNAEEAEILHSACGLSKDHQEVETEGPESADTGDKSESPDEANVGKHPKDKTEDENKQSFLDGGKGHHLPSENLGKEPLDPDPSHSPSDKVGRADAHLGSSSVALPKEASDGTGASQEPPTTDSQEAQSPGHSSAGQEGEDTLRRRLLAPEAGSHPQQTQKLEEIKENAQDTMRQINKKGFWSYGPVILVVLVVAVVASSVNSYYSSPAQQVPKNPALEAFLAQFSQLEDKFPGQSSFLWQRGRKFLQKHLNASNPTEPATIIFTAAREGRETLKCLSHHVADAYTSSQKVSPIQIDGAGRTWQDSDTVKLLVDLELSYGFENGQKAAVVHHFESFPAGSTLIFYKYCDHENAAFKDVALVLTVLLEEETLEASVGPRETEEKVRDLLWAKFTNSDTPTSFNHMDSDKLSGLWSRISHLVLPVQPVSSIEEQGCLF

[6] = E. coli growth modulation, two-sided OD650, primary screen, E. coli filamentation project, strain DRC41, 24 h (AID 1093); conditions: OD650, 24 h, higher = more signal, called active from +8 up or from −8 down;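 further: MC1000 strain lacking acrAB efflux and sulA so SOS filamentation is blocked; test concentration not given here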
[7] = small-molecule microarray binders of probe aLefty2, primary screen, biochemical, biotinylated probe, 635/667 nm fluorescence (AID 1094); conditions: higher = more signal;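 further: score merges spot fluorescence near 667 nm with spot signal-to-noise ratio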
[8] = system: Noggin (protein binding on small-molecule microarray); test: Noggin binders on small-molecule microarray, primary screen, biochemical, 635/667 nm fluorescence (AID 1095); conditions: 635 nm fluorescence, higher = more signal;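 further: score merges 667 nm feature fluorescence with signal to noise over triplicate slides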
[9] = biological target: Neurogenic locus notch homolog protein 3 (Homo sapiens) (UniProt Q9UM47); test: NOTCH3 binders on small-molecule microarray, primary screen, biochemical, 635/667 nm fluorescence (AID 1096); conditions: NOTCH3 binding, 635 nm fluorescence, higher = more signal
Chain of Neurogenic locus notch homolog protein 3 (Homo sapiens) (Q9UM47 whole entry, looked up): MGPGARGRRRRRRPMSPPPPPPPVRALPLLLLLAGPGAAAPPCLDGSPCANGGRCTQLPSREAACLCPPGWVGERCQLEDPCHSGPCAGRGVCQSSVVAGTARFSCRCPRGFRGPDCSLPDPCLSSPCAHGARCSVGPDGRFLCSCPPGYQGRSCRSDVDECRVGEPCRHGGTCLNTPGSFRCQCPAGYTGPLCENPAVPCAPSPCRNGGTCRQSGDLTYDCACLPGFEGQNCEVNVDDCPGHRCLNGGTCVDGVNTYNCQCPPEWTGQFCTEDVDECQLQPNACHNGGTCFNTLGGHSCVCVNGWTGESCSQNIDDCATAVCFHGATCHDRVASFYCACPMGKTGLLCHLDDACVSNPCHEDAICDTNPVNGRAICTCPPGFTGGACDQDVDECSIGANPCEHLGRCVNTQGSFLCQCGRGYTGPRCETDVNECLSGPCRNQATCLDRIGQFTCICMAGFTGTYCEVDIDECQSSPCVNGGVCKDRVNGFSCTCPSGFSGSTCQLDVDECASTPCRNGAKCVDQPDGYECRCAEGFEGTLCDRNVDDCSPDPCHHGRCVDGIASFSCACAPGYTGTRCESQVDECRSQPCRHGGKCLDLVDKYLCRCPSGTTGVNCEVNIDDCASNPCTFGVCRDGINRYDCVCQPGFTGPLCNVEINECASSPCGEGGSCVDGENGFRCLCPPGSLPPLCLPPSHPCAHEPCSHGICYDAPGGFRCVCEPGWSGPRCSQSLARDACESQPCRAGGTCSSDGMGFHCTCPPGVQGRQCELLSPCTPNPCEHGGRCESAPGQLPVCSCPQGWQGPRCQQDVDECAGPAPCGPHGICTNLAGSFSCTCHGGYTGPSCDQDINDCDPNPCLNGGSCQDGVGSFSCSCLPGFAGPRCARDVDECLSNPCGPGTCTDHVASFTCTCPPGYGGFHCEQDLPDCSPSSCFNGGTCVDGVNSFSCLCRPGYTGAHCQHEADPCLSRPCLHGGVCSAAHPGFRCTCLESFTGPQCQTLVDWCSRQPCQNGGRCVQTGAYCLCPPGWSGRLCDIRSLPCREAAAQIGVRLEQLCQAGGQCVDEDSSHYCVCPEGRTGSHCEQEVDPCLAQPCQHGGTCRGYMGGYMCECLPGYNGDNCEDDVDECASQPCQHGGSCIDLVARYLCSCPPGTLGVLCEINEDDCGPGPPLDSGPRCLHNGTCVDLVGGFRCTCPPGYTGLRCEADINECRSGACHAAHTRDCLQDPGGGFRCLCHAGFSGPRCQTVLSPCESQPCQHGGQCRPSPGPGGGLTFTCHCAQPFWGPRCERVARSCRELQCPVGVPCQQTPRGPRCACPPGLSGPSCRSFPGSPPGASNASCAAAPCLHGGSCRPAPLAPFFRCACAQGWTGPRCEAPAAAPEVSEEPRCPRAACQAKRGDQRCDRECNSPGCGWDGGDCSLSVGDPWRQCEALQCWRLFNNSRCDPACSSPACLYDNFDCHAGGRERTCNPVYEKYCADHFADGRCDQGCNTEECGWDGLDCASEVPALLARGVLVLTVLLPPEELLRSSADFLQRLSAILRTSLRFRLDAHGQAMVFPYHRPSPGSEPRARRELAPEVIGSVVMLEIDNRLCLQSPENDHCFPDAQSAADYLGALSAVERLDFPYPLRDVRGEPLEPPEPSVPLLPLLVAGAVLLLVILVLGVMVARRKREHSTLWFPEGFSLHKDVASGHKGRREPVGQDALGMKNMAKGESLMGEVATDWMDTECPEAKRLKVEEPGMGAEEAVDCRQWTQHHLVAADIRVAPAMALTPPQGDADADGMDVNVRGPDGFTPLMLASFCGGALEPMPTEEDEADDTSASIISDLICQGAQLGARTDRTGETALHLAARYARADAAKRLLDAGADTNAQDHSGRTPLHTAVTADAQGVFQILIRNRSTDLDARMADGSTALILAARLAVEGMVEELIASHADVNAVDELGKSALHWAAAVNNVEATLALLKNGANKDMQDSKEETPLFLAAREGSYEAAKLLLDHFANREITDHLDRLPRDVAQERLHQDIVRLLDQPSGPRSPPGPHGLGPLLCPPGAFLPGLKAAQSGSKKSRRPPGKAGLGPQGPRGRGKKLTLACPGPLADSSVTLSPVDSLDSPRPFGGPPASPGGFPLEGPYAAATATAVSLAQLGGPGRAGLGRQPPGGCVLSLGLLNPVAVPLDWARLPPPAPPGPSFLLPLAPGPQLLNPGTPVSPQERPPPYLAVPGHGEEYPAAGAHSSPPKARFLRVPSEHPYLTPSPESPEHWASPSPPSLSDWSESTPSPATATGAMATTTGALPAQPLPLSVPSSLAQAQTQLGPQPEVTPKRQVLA

[10] = small-molecule microarray binders of probe aEGFR, primary screen, biochemical, biotinylated probe, 635/667 nm fluorescence (AID 1097); conditions: higher = more signal;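 further: probe is a biotinylated anti-EGFR antibody binding compounds printed on slides; score combines fluorescence near 667 nm and signal to noise of each spot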
[11] = system: Plasmodium falciparum Sir2 (PF13_0152, Sir2A); test: pfSir2 binders on small-molecule microarrays, primary screen, biochemical, small-molecule microarray, 635 nm fluorescence (AID 1098); conditions: small-molecule microarray binding, fluorescence 635 nm; higher = more signal;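 further: score merges spot fluorescence intensity with its signal-to-noise ratio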
[12] = small-molecule microarray binders of probe aDKK1, primary screen, biochemical, biotinylated probe, 635/667 nm fluorescence (AID 1099); conditions: higher = more signal;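 further: score merges 667nm spot fluorescence with signal to noise across triplicate slides; reference of the scale not given here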
[13] = small-molecule microarray binders of probe aCHRDL2, primary screen, biochemical, biotinylated probe, 635/667 nm fluorescence (AID 1100); conditions: higher = more signal
[14] = splicing luciferase reporter signal modulators, primary screen, spliceosome inhibition project, cell-based, HEK293, splice +/- reporter (AID 1101); conditions: luminescence, 24 h, higher = more signal, called active from +8 up or from −8 down;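 further: HEK293 cells carrying a splicing-competent luciferase reporter gene; test concentration not given here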
[15] = biological target: Fibroblast growth factor 10 (Homo sapiens) (UniProt O15520); test: FGF10 binders on small-molecule microarrays, primary screen, biochemical, small-molecule microarray, 635 nm fluorescence (AID 1102); conditions: FGF10 binding, fluorescence 635 nm, higher = more signal
Chain of Fibroblast growth factor 10 (Homo sapiens) (O15520 whole entry, looked up): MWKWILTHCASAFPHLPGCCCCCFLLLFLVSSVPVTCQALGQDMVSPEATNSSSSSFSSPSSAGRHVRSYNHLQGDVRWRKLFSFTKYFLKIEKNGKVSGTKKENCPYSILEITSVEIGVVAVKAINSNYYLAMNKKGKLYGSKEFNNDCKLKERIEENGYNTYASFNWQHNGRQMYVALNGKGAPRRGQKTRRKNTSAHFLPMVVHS

[16] = system: glycogen synthase kinase-3 (GSK3A per assay name; protocol says GSK3B); test: GSK3 binders on small-molecule microarrays, primary screen, biochemical, small-molecule microarray, 635 nm fluorescence, GSK3A (AID 1103); conditions: small-molecule microarray binding, fluorescence 635 nm; higher = more signal; further: the record names both GSK3A and GSK3B
[17] = biological target: Epidermal growth factor receptor (Homo sapiens) (UniProt P00533); test: EGFR binders on small-molecule microarrays, primary screen, biochemical, small-molecule microarray, 635 nm fluorescence (AID 1104); conditions: EGFR binding, higher = more signal;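 further: score merges 667 nm emission intensity with spot signal to noise over triplicate slides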
Chain of Epidermal growth factor receptor (Homo sapiens) (P00533 whole entry, looked up): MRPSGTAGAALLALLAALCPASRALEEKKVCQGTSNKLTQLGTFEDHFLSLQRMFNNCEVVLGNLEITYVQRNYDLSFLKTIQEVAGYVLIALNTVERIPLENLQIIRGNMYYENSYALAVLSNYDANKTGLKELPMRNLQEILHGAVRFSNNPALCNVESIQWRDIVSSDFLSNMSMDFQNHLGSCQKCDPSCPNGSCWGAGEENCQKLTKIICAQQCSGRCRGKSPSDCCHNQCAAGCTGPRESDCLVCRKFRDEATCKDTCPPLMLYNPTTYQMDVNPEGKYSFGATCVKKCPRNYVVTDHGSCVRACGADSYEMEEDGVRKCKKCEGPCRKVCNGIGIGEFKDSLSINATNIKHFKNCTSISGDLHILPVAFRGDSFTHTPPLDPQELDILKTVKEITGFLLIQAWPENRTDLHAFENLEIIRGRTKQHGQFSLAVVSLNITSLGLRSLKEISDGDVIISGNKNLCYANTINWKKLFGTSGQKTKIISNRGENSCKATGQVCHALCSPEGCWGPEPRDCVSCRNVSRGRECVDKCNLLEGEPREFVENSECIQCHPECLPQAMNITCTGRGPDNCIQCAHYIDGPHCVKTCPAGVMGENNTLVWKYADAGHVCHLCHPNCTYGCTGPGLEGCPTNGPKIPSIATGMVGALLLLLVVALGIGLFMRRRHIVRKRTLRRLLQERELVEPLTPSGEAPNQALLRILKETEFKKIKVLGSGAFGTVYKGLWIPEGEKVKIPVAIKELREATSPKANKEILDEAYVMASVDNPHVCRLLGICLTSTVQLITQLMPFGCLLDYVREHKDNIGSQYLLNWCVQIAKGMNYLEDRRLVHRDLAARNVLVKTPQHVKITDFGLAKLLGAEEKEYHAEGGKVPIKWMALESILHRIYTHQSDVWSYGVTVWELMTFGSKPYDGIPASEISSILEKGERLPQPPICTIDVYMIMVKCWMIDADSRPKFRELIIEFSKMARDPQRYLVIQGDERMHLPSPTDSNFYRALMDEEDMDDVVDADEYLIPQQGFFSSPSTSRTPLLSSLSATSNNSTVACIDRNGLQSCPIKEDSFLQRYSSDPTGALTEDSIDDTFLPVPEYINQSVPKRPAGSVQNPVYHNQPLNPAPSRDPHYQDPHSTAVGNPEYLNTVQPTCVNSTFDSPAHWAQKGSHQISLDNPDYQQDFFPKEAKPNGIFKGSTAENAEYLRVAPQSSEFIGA

[18] = biological target: Follistatin-related protein 3 (Homo sapiens) (UniProt O95633); test: FSTL3 binders on small-molecule microarrays, primary screen, biochemical, small-molecule microarray, 635 nm fluorescence (AID 1105); conditions: FSTL3 binding, higher = more signal;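 further: score merges emission near 667 nm and signal to noise per printed spot across three slides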
Chain of Follistatin-related protein 3 (Homo sapiens) (O95633 whole entry, looked up): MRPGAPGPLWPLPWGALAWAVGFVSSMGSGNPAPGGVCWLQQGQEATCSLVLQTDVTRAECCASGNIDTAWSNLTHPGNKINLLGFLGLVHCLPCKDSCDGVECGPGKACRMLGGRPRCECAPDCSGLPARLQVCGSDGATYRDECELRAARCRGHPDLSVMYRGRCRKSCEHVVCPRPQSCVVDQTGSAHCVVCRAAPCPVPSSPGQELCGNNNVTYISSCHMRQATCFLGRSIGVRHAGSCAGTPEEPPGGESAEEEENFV

[19] = biological target: Dickkopf-related protein 1 (Homo sapiens) (UniProt O94907); test: DKK1 binders on small-molecule microarrays, primary screen, biochemical, small-molecule microarray, 635 nm fluorescence scan (AID 1106); conditions: DKK1 binding, higher = more signal;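 further: score merges emission near 667 nm with signal to noise over three replicate slides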
Chain of Dickkopf-related protein 1 (Homo sapiens) (O94907 whole entry, looked up): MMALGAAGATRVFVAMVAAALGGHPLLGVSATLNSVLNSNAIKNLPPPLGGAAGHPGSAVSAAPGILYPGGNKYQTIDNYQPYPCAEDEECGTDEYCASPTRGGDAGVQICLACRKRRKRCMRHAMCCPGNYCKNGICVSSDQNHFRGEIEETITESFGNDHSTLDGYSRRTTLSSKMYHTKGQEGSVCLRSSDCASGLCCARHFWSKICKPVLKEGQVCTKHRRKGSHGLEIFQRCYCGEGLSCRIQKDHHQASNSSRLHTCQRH

[20] = system: Inhibin beta A chain (activin A); test: INHBA (activin A) binders on microarrays, primary screen, biochemical, small-molecule microarray, 635 nm fluorescence scan (AID 1107); conditions: small-molecule microarray binding, higher = more signal;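 further: mouse activin A protein probed at 4.33 µg/mL on printed slides; score merges bound-protein fluorescence near 667 nm with spot signal-to-noise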

Row | Compound | composite z-score [1] | z-score [2] | z-score [3] | z-score [4] | composite z-score [5] | z-score [6] | composite z-score [7] | composite z-score [8] | composite z-score [9] | composite z-score [10] | composite z-score [11] | composite z-score [12] | composite z-score [13] | z-score [14] | composite z-score [15] | composite z-score [16] | composite z-score [17] | composite z-score [18] | composite z-score [19] | composite z-score [20]
1 | O=C1NC(=O)C2C1C=CC(C(O)C1CC=CCC1)N2Nc1ccccn1 (stereo not given) | 0.241 | 1.13 (inactive) | 0.869 (inactive) | 0.728 (inactive) | 0.861 | -0.813 (inactive) | 0.113 | -0.0801 | 0.328 | 0.26 | 1.27 | 0.228 | 0.21 | 1.17 (inactive) | 0.946 | 0.0089 | 1.25 | 0.179 | 1.33 | 1.75
2 | O=C(O)[C@H]1C[C@H]2C(=O)N3CCC[C@H]3C(=O)N2[C@H]1c1ccc(O)cc1 | -0.57 | 0.428 (inactive) | -0.613 (inactive) | 0.333 (inactive) | 0.631 | 0.863 (inactive) | 0.0212 | -0.571 | -1.23 | -0.268 | 0.383 | -0.0067 | 0.915 | 0.127 (inactive) | -1.41 | -0.474 | -1.51 | -0.949 | -1.13 | -0.209
3 | CC(C)[C@@H](C(=O)O)n1cc(C2(O)CCCCC2)nn1 | 0.629 | -0.791 (inactive) | 0.462 (inactive) | -1.12 (inactive) | 1.02 | 0.616 (inactive) | -0.132 | 0.731 | 1.05 | -0.02 | 0.221 | -0.184 | -0.55 | -0.291 (inactive) | 0.928 | 1.09 | 0.15 | 0.457 | 0.301 | -0.352
4 | COC(=O)[C@@]1(Cc2ccc(F)cc2)[C@H]2c3cc(C(=O)N(C)C)n(Cc4cc(C)n(C)n4)c3C[C@H]2CN1C(=O)c1ccccc1 | 1.02 | 0.619 (inactive) | 0.456 (inactive) | -0.109 (inactive) | 3.09 | -0.38 (inactive) | 0.629 | -0.421 | 1.01 | 0.14 | 1.16 | 1.2 | 1.19 | -1.99 (inactive) | 1.17 | 0.716 | -0.0733 | 0.386 | 0.0455 | 0.609
5 | COCC(=C=CC[C@H](O)c1cccc(OCCO)c1)CCO | 1.47 | -0.45 (inactive) | -0.19 (inactive) | -0.55 (inactive) | 2.12 | 0.0234 (inactive) | -0.185 | 0.69 | 0.898 | -0.112 | 0.34 | -0.0405 | -0.101 | 0.105 (inactive) | 0.569 | -0.218 | -0.0436 | 0.688 | 0.0241 | 0.177
6 | O=C1O[C@@H](c2ccccc2)[C@@H](c2ccccc2)N2[C@@H](c3ccccc3OCCO)[C@]3(C(=O)Nc4ccccc43)[C@@H](C(=O)O)[C@H]12 | 1.02 | 0.232 (inactive) | -1.1 (inactive) | -1.17 (inactive) | 3.02 | -0.413 (inactive) | -0.175 | -0.314 | 0.406 | -0.185 | 1.61 | -0.124 | 0.148 | -1.71 (inactive) | 0.798 | -0.269 | -0.447 | 0.0073 | -0.499 | -0.143
7 | COCCOC(=O)N1C(=O)[C@@]2(c3ccccc31)[C@H](C(N)=O)[C@H]1C(=O)O[C@H](c3ccccc3)[C@H](c3ccccc3)N1[C@@H]2c1ccc(O)cc1 | 1.38 | -1.19 (inactive) | -1.3 (inactive) | 0.695 (inactive) | 3.1 | 0.628 (inactive) | -0.166 | -0.32 | 0.129 | -0.171 | 0.784 | -0.566 | 0.481 | -0.726 (inactive) | 0.0392 | -0.0985 | -0.458 | 0.292 | -0.0601 | 0.0565
8 | COCC(=C=CC[C@H](O)c1ccccc1OCCO)CCO | 0.43 | -0.594 (inactive) | -0.5 (inactive) | -0.127 (inactive) | 1.8 | 0.309 (inactive) | 0.0041 | 0.698 | 0.318 | -0.1 | 1.52 | 0.0439 | -0.423 | 0.338 (inactive) | 0.919 | 0.485 | -0.865 | 0.612 | 0.274 | 0.564
9 | COC(=O)[C@@]1(Cc2ccc(OC)cc2)[C@H]2c3cc(C(=O)N4CCCC4)n(CCSCCO)c3C[C@H]2CN1C(=O)c1ccccc1 | 0.416 | 0.786 (inactive) | 1.72 (inactive) | 1.25 (inactive) | 3.38 | -0.647 (inactive) | 0.172 | -0.492 | 0.671 | 0.157 | 0.45 | 0.852 | 1.21 | -0.657 (inactive) | 0.556 | 0.541 | 0.0009 | -0.17 | -0.984 | 0.435
10 | CN1CCC(CCCO)=CC1c1cccs1 (stereo not given) | -0.0029 | -1.69 (inactive) | -0.327 (inactive) | -0.489 (inactive) | -0.93 | 0.345 (inactive) | -0.166 | 0.0615 | 0.0121 | -0.108 | 0.238 | -0.391 | -0.141 | 0.697 (inactive) | -0.095 | 0.0706 | -0.185 | -0.61 | 0.208 | 0.233
